# In PubChem BioAssay (NCATS):
# Values joined by “and” are separate entries in the source; they are usually repeats but may differ in a detail not shown here. Identical values can stand only once. Inconclusive results are not listed. Values without a mark were called inactive. Active and inactive are the calls of the source. Unless noted, the call rests on the fitted dose curve; in most records, active means well fitted curve in either direction with a large enough effect (not every such curve was filed as active); inconclusive means small, poorly fitted or top-dose-only effect, or another doubt; inactive means flat fitted curve, though single readings scatter. Peptide text beside a SMILES is read from it.
# Tests used:
# [1] = AP1 Signaling Pathway (AID 357); conditions: ME-180 AP-1-bla reporter, EGF-induced, beta-lactamase ratio, 5 h; series mostly up to 17.2 µM;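 further: ME-180 reporter cells stimulated with EGF at its EC50 level; on the % scale 0 is the no-effect control and ±100 the full control effect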
# Summary of the method: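 Titration-series screen for positive or negative modulators of EC50 EGF-induced signaling in ME-180 cells carrying an AP-1-driven beta-lactamase reporter. After 5 hours at 37 degrees Celsius, CCF4 460nm/530nm emission ratio gave %Activity; AC50 values derived.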
# [2] = target: Cytochrome P450 1A2 (Homo sapiens) (UniProt P05177); test: p450-cyp1a2 (AID 410; calls by dose curve; further: potency means the concentration at half of the fitted maximal effect;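 on activity change, negative = inhibition: -100% = full effect of reference inhibitor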); conditions: recombinant CYP1A2, luciferin-ME demethylation, luminescence; series mostly up to 25.6 µM
# Summary of the method: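 O-Demethylation of luciferin 6' methyl ether by human CYP1A2 is monitored as luciferase luminescence. Substrate sits at Km (100uM); enzyme is 20nM. Values are scaled to 57 uM furafylline as maximal inhibition.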
# [3] = Stat Signaling Pathway (AID 446); conditions: ME-180 (cervical carcinoma) SIE beta-lactamase reporter, IL-6 stimulated, 5 h; series mostly up to 17.2 µM;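 further: ME-180 cervical cancer cells given 40 pM IL-6 alongside compound; SIE-controlled beta-lactamase reporter measured as 460/530 nm FRET emission ratio; on the % scale 0 is the no-effect control and ±100 the full control effect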
# Summary of the method: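 Normalization used AC90 stimulation (300 pM IL-6) and AC90 inhibition (125 nM pan-JAK inhibitor at 40 pM IL-6). The underlying signal is SIE-driven beta-lactamase in ME-180 cells after 5 h IL-6 exposure with compound.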
# [4] = NFAT Signaling Pathway (AID 444); conditions: Jurkat NFAT-bla M1, carbachol, beta-lactamase ratio, 5 h;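 further: carbachol stimulus at about its EC50 of 1 µM final; on the % scale 0 is the no-effect control and ±100 the full control effect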
# Summary of the method: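 Jurkat cells carrying an NFAT-driven β-lactamase reporter and co-transfected muscarinic M1 receptor were treated with compound plus carbachol (1 uM final, an EC50 level) for 5 h at 37 °C. CCF4 loading followed for 1 h at RT; 460/530 nm ratio gave %activity.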
# [5] = Cell Viability - BJ (AID 421; calls by dose curve;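 further: potency means the concentration at half of the fitted maximal effect; cells exposed to compound for 40 hours at 37 °C before readout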); conditions: BJ fibroblast viability, qHTS
# Summary of the method: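 Normal human BJ foreskin fibroblasts, 1500/well in complete medium, treated 40 hr at 37 °C. Cellular ATP by CellTiter-Glo luminescence; normalized to DMSO and 100 uM tamoxifen, AC50 from Hill fit.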
# [6] = Cell Viability - Jurkat (AID 426;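 active means dose-dependent loss of cell ATP signal giving a full or clear fitted curve, ranked by lower potency value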; further: potency means the concentration at half of the fitted maximal effect); conditions: qHTS
# Summary of the method: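 Cells of the human T-cell leukemia line Jurkat (E6-1) are seeded at 5000 per well, treated with compound across a concentration range for 40 hours at 37 °C, then lysed with CellTiter-Glo; luminescence reports ATP.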
# [7] = Cell Viability - Hek293 (AID 427;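 active means compounds whose dose-response curve shows a full or clear partial loss of cell viability, called from curve shape rather than a numeric limit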;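 further: potency means the concentration at half of the fitted maximal effect; cells exposed to compound for 40 hours at 37 °C before reading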); conditions: qHTS
# Summary of the method: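 HEK293 cells in complete medium were exposed to compound for 40 hr at 37 °C, then cellular ATP was read by CellTiter-Glo luminescence. Data were normalized to DMSO (basal) and 100 uM tamoxifen (100% inhibition), and AC50 came from Hill fits.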
# [8] = Cell Viability - HepG2 (AID 433; calls by dose curve;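 further: potency means the concentration at half of the fitted maximal effect; potency for ATP loss meaning cytotoxicity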); conditions: qHTS
# Summary of the method: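 HepG2 hepatocellular carcinoma cells (1500/well) were treated with compounds for 40 h at 37 °C in complete medium; intracellular ATP was read by CellTiter-Glo luminescence. Data were normalized to DMSO and 100 uM tamoxifen, and AC50 came from Hill fits.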
# [9] = Cell Viability - MRC5 (AID 434; calls by dose curve;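 further: potency means the concentration at half of the fitted maximal effect; potency reflects cytotoxicity seen as loss of intracellular ATP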); conditions: MRC5 lung fibroblast viability, qHTS
# Summary of the method: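 Decrease in intracellular ATP, quantified by luciferase light output, reflects compound toxicity toward MRC5 cells exposed for 40 hr in complete culture medium. Concentration-response curves, scaled between DMSO and 100 uM tamoxifen, gave AC50 values.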
# [10] = Cell Viability - SK-N-SH (AID 435; calls by dose curve;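 further: potency means the concentration at half of the fitted maximal effect; compound exposure lasted 40 h at 37 °C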); conditions: SK-N-SH neuroblastoma cell viability qHTS
# Summary of the method: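 SK-N-SH human neuroblastoma cells (1500/well) were exposed to compounds in complete medium for 40 h at 37 °C, and intracellular ATP was then measured by CellTiter-Glo luminescence. AC50 was taken from Hill fits, normalized to DMSO and 100 uM tamoxifen.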
# Chain of Cytochrome P450 1A2 (Homo sapiens) (P05177 whole entry, looked up): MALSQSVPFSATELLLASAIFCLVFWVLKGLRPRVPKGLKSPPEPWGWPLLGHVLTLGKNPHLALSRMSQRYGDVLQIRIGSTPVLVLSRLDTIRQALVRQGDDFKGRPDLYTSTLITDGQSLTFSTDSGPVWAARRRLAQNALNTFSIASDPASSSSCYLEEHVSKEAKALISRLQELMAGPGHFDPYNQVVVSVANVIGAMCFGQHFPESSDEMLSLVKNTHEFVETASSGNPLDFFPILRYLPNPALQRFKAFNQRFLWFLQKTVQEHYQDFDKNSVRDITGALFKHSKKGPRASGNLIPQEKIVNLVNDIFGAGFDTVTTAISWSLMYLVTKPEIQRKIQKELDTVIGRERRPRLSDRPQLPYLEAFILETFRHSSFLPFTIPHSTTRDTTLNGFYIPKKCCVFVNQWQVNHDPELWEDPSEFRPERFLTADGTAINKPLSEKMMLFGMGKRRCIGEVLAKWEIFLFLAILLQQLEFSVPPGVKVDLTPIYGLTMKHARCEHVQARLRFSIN
smiles,measurement,setting,value
Oc1ccc(-c2nc(-c3ccc(F)cc3)c(-c3ccncc3)[nH]2)cc1,outcome,[1],inactive
same,Potency,[2],15.8 µM (active)
same,outcome,[3],inactive
O=C(O)c1cc(=O)c2c(OCC(O)COc3cccc4oc(C(=O)O)cc(=O)c34)cccc2o1,outcome,[1],inactive
same,Potency,[2],inactive
same,outcome,[3],inactive
Cc1cc(=O)oc2cc(O)ccc12,outcome,[1],inactive
same,Potency,[2],3.98 µM (active)
same,outcome,[3],inactive
CC1(C)C(=O)N(CCN2CCC(C(=O)c3ccc(F)cc3)CC2)c2ccccc21,outcome,[1],inactive
same,Potency,[2],inactive
same,"activity change, negative = inhibition",[4]; at 38 µM (top of the series),-22.8%
same,outcome,[3],inactive
Cc1ccc(C)c(OCCCC(C)(C)C(=O)O)c1,outcome,[1],inactive
same,Potency,[2],12.6 µM (active)
same,Potency,[5],> 92 µM
same,Potency,[6],> 92 µM
same,Potency,[7],> 92 µM
same,Potency,[8],> 92 µM
same,Potency,[9],> 92 µM
same,Potency,[10],> 92 µM
same,outcome,[3],inactive
COc1c2occc2cc2ccc(=O)oc12,outcome,[1],inactive
same,Potency,[5],> 92 µM
same,Potency,[6],> 92 µM
same,Potency,[7],> 92 µM
same,Potency,[8],> 92 µM
same,Potency,[9],> 92 µM
same,Potency,[10],> 92 µM
same,"activity change, negative = inhibition",[4]; at 17.2 µM (top of the series),0.388%
same,outcome,[3],inactive
N=C(N=C(N)N)N1CCOCC1,outcome,[1],inactive
same,outcome,[3],inactive
CC(C)[N+]1(C)[C@@H]2CC[C@H]1CC(OC(=O)C(CO)c1ccccc1)C2 (some centres undefined),outcome,[1],inactive
same,outcome,[3],inactive
Cc1cccc(CN2CCN(C(c3ccccc3)c3ccc(Cl)cc3)CC2)c1 (centres undefined),outcome,[1],inactive
same,outcome,[3],inactive
Oc1ccc(OCc2ccccc2)cc1,Potency,[2],1.58 µM (active)
same,outcome,[3],inactive
O=C1NC(=O)C(c2ccccc2[N+](=O)[O-])=C1Nc1ccc(O)c(Cl)c1,Potency,[2],7.94 µM (active)
same,outcome,[3],inactive
O=C(NCC1CCCCN1)c1cc(OCC(F)(F)F)ccc1OCC(F)(F)F (centres undefined),outcome,[1],inactive
same,outcome,[3],inactive
CNC[C@H](O)c1ccc(O)c(O)c1,outcome,[1],inactive
same,"activity change, negative = inhibition",[4]; at 38 µM (top of the series),1.71% and -6.16%
same,outcome,[3],inactive
CS(=O)(=O)OCCCCOS(C)(=O)=O,Potency,[5],> 92 µM
same,Potency,[6],> 92 µM
same,Potency,[7],> 92 µM
same,Potency,[8],> 92 µM
same,Potency,[9],> 92 µM
same,Potency,[10],> 92 µM
CC1Cc2ccccc2N1NC(=O)c1ccc(Cl)c(S(N)(=O)=O)c1 (centres undefined),outcome,[1],inactive
same,outcome,[3],inactive
COc1cc(OC)c(C(=O)CCCN2CCCC2)c(OC)c1,outcome,[1],inactive
same,outcome,[3],inactive
COC(=O)[C@H](Cc1ccccc1)NC(=O)[C@@H](N)CC(=O)O (H-Asp-Phe-OMe),Potency,[5],> 92 µM
same,Potency,[6],> 92 µM
same,Potency,[7],> 92 µM
same,Potency,[8],> 92 µM
same,Potency,[9],> 92 µM
same,Potency,[10],> 92 µM
O=c1ccc2ccc(O)c(O)c2o1,outcome,[1],inactive
same,outcome,[3],inactive
CCCCN(CCCC)CCC(O)c1cc2c(Cl)cc(Cl)cc2c2cc(C(F)(F)F)ccc12 (centres undefined),outcome,[1],inactive
same,outcome,[3],inactive
CN(C)c1ccc2nc3ccc(=[N+](C)C)cc-3sc2c1,Potency,[6],14.2 µM (active)
same,Potency,[7],35.6 µM (active)
same,Potency,[8],4.17 µM (active)
same,Potency,[9],37.8 µM (active)
same,Potency,[10],10.9 µM (active)
Nc1nc(Cl)nc2c1ncn2[C@H]1C[C@H](O)[C@@H](CO)O1,outcome,[1],inactive
same,outcome,[3],inactive
COc1cc2nc(N3CCN(C(=O)C4CCCO4)CC3)nc(N)c2cc1OC (centres undefined),outcome,[1],inactive
same,outcome,[3],inactive
CN1CCC(=C2c3ccccc3CCc3sccc32)CC1,Potency,[2],inactive
same,outcome,[3],inactive
CCCOc1ccc2nc(NC(=O)OC)[nH]c2c1,outcome,[1],inactive
same,outcome,[3],inactive
CC(C)c1ccc2c(c1)c(SC(C)(C)C)c(CC(C)(C)C(=O)O)n2Cc1ccc(Cl)cc1,Potency,[2],25.1 µM (active) and 31.6 µM (active)
Nc1ccc(S(N)(=O)=O)cc1,outcome,[1],inactive
same,Potency,[5],> 92 µM
same,Potency,[6],> 92 µM
same,Potency,[7],> 92 µM
same,Potency,[8],> 92 µM
same,Potency,[9],> 92 µM
same,Potency,[10],> 92 µM
same,outcome,[3],inactive
COC(=O)C1=C(C)NC(C)=C(C(=O)OC(C)C)C1c1cccc2nonc12 (centres undefined),Potency,[2],31.6 µM (active)
Nc1cc(C(Cl)=C(Cl)Cl)c(S(N)(=O)=O)cc1S(N)(=O)=O,outcome,[1],inactive
same,outcome,[3],inactive
CCOC(=O)C1=C(O)C(=O)N(Cc2ccccc2)C1,Potency,[2],1 µM (active)
COc1ccc2cc([C@H](C)C(=O)O)ccc2c1,outcome,[1],inactive
same,outcome,[3],inactive
O=C(NCCO[N+](=O)[O-])c1cccnc1,Potency,[2],inactive
C[C@H](Cc1ccc(O)c(O)c1)[C@@H](C)Cc1ccc(O)c(O)c1,Potency,[2],31.6 µM (active)
Cc1cc(O)c2c(c1)C(=O)c1cc(O)cc(O)c1C2=O,Potency,[2],3.16 µM (active) and 398 nM (active)
same,Potency,[5],> 92 µM
same,Potency,[9],> 92 µM
same,Potency,[10],35 µM (active)
CCCCC(CC)COC(=O)C(C#N)=C(c1ccccc1)c1ccccc1 (centres undefined),Potency,[5],> 92 µM
same,Potency,[6],> 92 µM
same,Potency,[7],> 92 µM
same,Potency,[8],> 92 µM
same,Potency,[9],> 92 µM
same,Potency,[10],> 92 µM
CC(C)(S)[C@@H](N)C(=O)O,outcome,[1],inactive
same,outcome,[3],inactive
CCN(CC)CCOc1ccc(Cc2ccccc2)cc1,Potency,[2],12.6 µM (active)
CN(C)CCCC1(c2ccc(F)cc2)OCc2cc(C#N)ccc21 (centres undefined),outcome,[1],inactive
same,outcome,[3],inactive
CCN(CC)C(=S)SSC(=S)N(CC)CC,Potency,[2],6.31 µM (active) and 1.58 µM (active)
CC(C)Oc1ccc2c(=O)c(-c3ccccc3)coc2c1,outcome,[1],inactive
same,outcome,[3],inactive
